Reference: PubChem BioAssay AID1159580 (chemical genetic matrix, 2015)
In all, about 5,500 compounds went through this assay and about 2,000 (36%) were called active. Another 18% or so got no clear call; they are omitted. Cut-off read from the data, not from the text of the source: active = normalized growth mostly below about 0.91 (no sharp cut-off); inconclusive = no clear call, values can overlap the other calls; inactive = mostly above about 0.92. Some of the results follow.

Assay: chemical genetic growth profiling, strain panel (AID 1159580);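 note: tested at 20 µM; growth read once vehicle control cultures reached saturation at 30 °C; 1 = growth at the plate median or of vehicle wells; lower values mean less growth of the strain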
Settings: S. cerevisiae deletion strains, growth OD

Measured: normalized growth

CO/N=C(/C(=O)N[C@@H]1C(=O)N2C(C(=O)O)=C(COC(C)=O)CS[C@H]12)c1csc(N)n1
inactive: locus YAL013W, strain DEP1, hits give low values 1.01 | locus YAL040C, strain CLN3, hits give low values 1.02 | locus YDR363W, strain ESC2, hits give low values 1.01 | locus YER002W, strain NOP16, hits give low values 0.983 | locus YGR229C, strain SMI1, hits give low values 1 | locus YMR263W, strain SAP30, hits give low values 0.965 | locus YNL153C, strain GIM3, hits give low values 1.07 | locus YNL175C, strain NOP13, hits give low values 1.01 | locus YNL197C, strain WHI3, hits give low values 1.01 | locus YNL224C, strain SQS1, hits give low values 0.99 | locus YNL322C, strain KRE1, hits give low values 0.985 | locus YOR083W, strain WHI5 (second series), hits give low values 0.978 | locus YPL241C, strain CIN2, hits give low values 1

CO/N=C(\C(=O)NC1C(=O)N2C(C(=O)OC(C)OC(C)=O)=C(COC(N)=O)CSC12)c1ccco1 (stereo not drawn)
inactive: locus YAL021C, strain ccr4, hits give low values 0.994 | locus YAL026C, strain drs2, hits give low values 0.996 | locus YAL030W, strain snc1, hits give low values 0.998 | locus YBL061C, strain skt5, hits give low values 0.992 | locus YBR009C, strain hhf1, hits give low values 0.994 | locus YBR023C, strain chs3, hits give low values 0.988 | locus YBR171W, strain sec66, hits give low values 0.983 | locus YBR231C, strain swc5, hits give low values 1 | locus YBR279W, strain paf1, hits give low values 0.991 | locus YCL011C, strain gbp2, hits give low values 0.997 | locus YCL016C, strain dcc1, hits give low values 0.985 | locus YCL061C, strain MRC1, hits give low values 0.99 | locus YCL069W, strain vba3, hits give low values 0.989 | locus YCR088W, strain abp1, hits give low values 0.994 | locus YDL005C, strain med2, hits give low values 0.985 | locus YDL040C, strain nat1, hits give low values 0.995 | locus YDR001C, strain nth1, hits give low values 1 | locus YDR069C, strain doa4, hits give low values 0.994 | locus YDR137W, strain rgp1, hits give low values 0.996 | locus YDR159W, strain sac3, hits give low values 0.996 | locus YDR195W, strain ref2 0.985 | locus YDR297W, strain sur2, hits give low values 1 | locus YDR334W, strain swr1, hits give low values 1 | locus YDR335W, strain msn5, hits give low values 0.996 | locus YDR392W, strain spt3, hits give low values 0.993 | locus YEL003W, strain gim4, hits give low values 0.998 | locus YEL037C, strain rad23, hits give low values 0.997 | locus YEL061C, strain CIN8 (second series), hits give low values 0.999 | locus YER015W, strain faa2, hits give low values 1 | locus YER016W, strain bim1, hits give low values 0.99 | locus YER111C, strain swi4, hits give low values 0.986 | locus YER155C, strain BEM2 (second series), hits give low values 0.991 | locus YFR010W, strain ubp6, hits give low values 0.998 | locus YGL167C, strain pmr1, hits give low values 0.989 | locus YGL173C, strain kem1, hits give low values 0.985 | locus YGL227W, strain vid30, hits give low values 0.981 | locus YGL240W, strain doc1, hits give low values 1.01 | locus YGL253W, strain hxk2, hits give low values 1 | locus YHR013C, strain ard1, hits give low values 0.998 | locus YHR027C, strain rpn1, hits give low values 0.994 | locus YHR030C, strain SLT2, hits give low values 1.03 | locus YHR079C, strain IRE1, hits give low values 1.05 | locus YHR142W, strain chs7, hits give low values 0.99 | locus YJL092W, strain hpr5, hits give low values 0.993 | locus YJL095W, strain BCK1 (second series), hits give low values 0.997 | locus YJL095W, strain BCK1, hits give low values 1.01 | locus YJL115W, strain asf1, hits give low values 0.996 | locus YJL129C, strain trk1, hits give low values 0.987 | locus YJL154C, strain vps35, hits give low values 1.01 | locus YJL164C, strain tpk1, hits give low values 0.996 | locus YJL166W, strain qcr8, hits give low values 0.996 | locus YJL187C, strain SWE1, hits give low values 1 | locus YJR066W, strain TOR1, hits give low values 0.989 | locus YKL160W, strain elf1, hits give low values 0.997 | locus YKR026C, strain gcn3, hits give low values 0.983 | locus YKR091W, strain srl3, hits give low values 0.998 | locus YLL001W, strain dnm1, hits give low values 0.981 | locus YLL026W, hits give low values 0.991 | locus YLL041C, strain sdh2, hits give low values 0.993 | locus YLR027C, strain aat2, hits give low values 0.992 | locus YLR113W, strain HOG1, hits give low values 1 | locus YLR221C, strain rsa3, hits give low values 0.995 | locus YLR258W, strain gsy2, hits give low values 0.995 | locus YLR262C, strain YPT6 (second series), hits give low values 0.985 | locus YLR320W, strain mms22, hits give low values 0.986 | locus YLR342W, strain FKS1, hits give low values 0.988 | locus YLR357W, strain rsc2, hits give low values 1.02 | locus YLR370C, strain arc18, hits give low values 0.987 | locus YLR384C, strain iki3, hits give low values 1 | locus YML120C, strain ndi1, hits give low values 0.996 | locus YMR058W, strain fet3, hits give low values 0.996 | locus YMR125W, strain sto1, hits give low values 0.985 | locus YMR129W, hits give low values 0.995 | locus YMR205C, strain PFK2, hits give low values 0.991 | locus YMR231W, strain pep5, hits give low values 0.989 | locus YNL071W, strain lat1, hits give low values 1 | locus YNL183C, strain NPR1, hits give low values 0.99 | locus YNL209W, strain ssb2, hits give low values 0.995 | locus YNL248C, strain rpa49, hits give low values 0.987 | locus YNL322C, strain KRE1 (second series), hits give low values 0.99 | locus YNR049C, strain mso1, hits give low values 0.992 | locus YOR001W, strain rrp6, hits give low values 0.999 | locus YOR070C, strain gyp1, hits give low values 0.929 | locus YOR080W, strain dia2, hits give low values 1 | locus YOR083W, strain WHI5, hits give low values 0.996 | locus YOR106W, strain vam3, hits give low values 0.988 | locus YOR231W, strain MKK1, hits give low values 1.04 | locus YOR265W, strain rbl2, hits give low values 0.991 | locus YOR270C, strain vph1, hits give low values 1 | locus YOR290C, strain snf2, hits give low values 1 | locus YPL051W, strain arl3, hits give low values 0.999 | locus YPL078C, strain atp4, hits give low values 0.995 | locus YPL106C, strain sse1, hits give low values 0.981 | locus YPL240C, strain hsp82, hits give low values 0.994 | locus YPL256C, strain CLN2, hits give low values 1.07
